In PubChem BioAssay (Tox21) one finds Potency and max response data, which are given here for 18 compounds.

Test [1] in a line: qHTS RealTime-Glo MT Cell Viability Assay in HEK293 cells - 16 hour (AID 1224872). Also: nearly all actives have a fitted effect of over 50% in size. Also: potency is read from the fitted curve at half-maximal effect. The method in brief:
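Cells + reagent dispensed (600 cells/well, HEK293) → 5 h at 37 C/5% CO2 → 23 nL compound in DMSO pinned → 40 h at 37 C → luminescence read at 0, 8, 16, 24, 32, 40 h.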

Test [2] is described as follows: qHTS RealTime-Glo MT Cell Viability Assay in HepG2 cells - 8 hour (AID 1224873). Also: nearly all actives have a fitted effect of over 55% in size. Also: potency is read from the fitted curve at half-maximal effect. The method in brief:
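Real-time viability: cells seeded at 600 per well together with NanoLuc and cell-permeant prosubstrate, compounds added after 5 h incubation. Luminescence tracked at 0, 8, 16, 24, 32 and 40 h of exposure.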
Background: In qHTS, concentration-response curves come from the screen itself.

Test [3] can be described thus: qHTS RealTime-Glo MT Cell Viability Assay in HEK293 cells - 40 hour (AID 1224874). Also: nearly all actives have a fitted effect of over 50% in size. Also: potency is read from the fitted curve at half-maximal effect. Particulars: RealTime-Glo luminescence; max response: stronger effect = lower value. The method in brief:
(§1)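 600 cells/well were plated with the nonlytic NanoLuc/prosubstrate reagent, pre-incubated 5 h, then given 23 nL of compound in DMSO. Incubation at 37 C for 40 h, with luminescence from viable-cell-reduced substrate read repeatedly from 0 h.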

Test [4] in a line: A CellTox Green Cytotoxicity Assay to monitor cytotoxicity in HEK293 cells - 24 hour (AID 1224875). Also: nearly all actives have a fitted effect of over 45% in size. Also: potency is read from the fitted curve at half-maximal effect. The method in brief: (§2)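 HEK293 cells, 600/well, were preincubated 5 hours and then exposed to compounds at 37 C for up to 40 hours. A cell-impermeant cyanine dye staining dead-cell DNA was read by fluorescence at 0, 8, 16, 24, 32 and 40 h time points.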
The nature of test [5]: A CellTox Green Cytotoxicity Assay to monitor cytotoxicity in HepG2 cells - 16 hour (AID 1224876). Also: nearly all actives have a fitted effect of over 45% in size. Also: potency is read from the fitted curve at half-maximal effect. In a few lines: (§3)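 HepG2 cells, 600/well, preincubated 5 h with CellTox Green dye, then exposed to Tox21 compounds in DMSO at 37 C for up to 40 h. Dead-cell DNA fluorescence read at the indicated time point.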
Test [6] in a line: qHTS RealTime-Glo MT Cell Viability Assay in HepG2 cells - 32 hour (AID 1224877). Also: nearly all actives have a fitted effect of over 55% in size. Also: potency is read from the fitted curve at half-maximal effect. In a few lines: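 Real-time, nonlytic viability: 600 HepG2 cells/well mixed with NanoLuc enzyme plus prosubstrate; 5 h settle, compound (DMSO) added by pintool; luminescence monitored over 40 h at 37 C.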
A short description of test [7]: A CellTox Green Cytotoxicity Assay to monitor cytotoxicity in HepG2 cells - 24 hour (AID 1224878). Also: nearly all actives have a fitted effect of over 45% in size. Also: potency is read from the fitted curve at half-maximal effect. In a few lines:
as §3

The nature of test [8]: A CellTox Green Cytotoxicity Assay to monitor cytotoxicity in HepG2 cells - 40 hour (AID 1224879). Also: nearly all actives have a fitted effect of over 40% in size. Also: potency is read from the fitted curve at half-maximal effect. The method in brief:
as §3

Test [9] in a line: qHTS RealTime-Glo MT Cell Viability Assay in HEK293 cells - 0 hour (AID 1224880). Also: top concentration of the series differs between compounds; nearly all actives have a fitted effect of over 45% in size. The method in brief: as §1
Test [10] can be described thus: A CellTox Green Cytotoxicity Assay to monitor cytotoxicity in HEK293 cells - 32 hour (AID 1224881). Also: nearly all actives have a fitted effect of over 40% in size. The method in brief: as §2

Where “and” joins values, the source holds several entries; their conditions need not be identical. Identical values can stand only once. Results filed as inconclusive are left out. The source holds several records for some structures; these can differ, active in one and inactive in another. Calls of active or inactive are those of the source. Calls follow the shape of the dose curve; as a rule, active = well fitted curve in the direction sought with a large enough effect in the repeat runs; inconclusive = weak or mixed curves; inactive = no such curve, though single readings can be large; an effect the other way counts as inactive or inconclusive.
% is scaled to controls: 0 for no effect and ±100 for the full control effect.

As to `CC(C(=O)O)c1ccc2c(c1)[nH]c1ccc(Cl)cc12` (configuration not stated), the Potency result in test [1], in [2], in test [4], in test [5], in test [6] and in test [7] was “inactive” throughout. Further, the Potency result in test [8] was “inactive”. Further, the max response in test [3] is 1.73% (inactive).

In the case of `Cc1cccc(C)c1NC(=O)c1ccc(N)cc1`, the Potency result in test [1], in test [2], in test [4], in test [5], in test [6] and in test [7] was “inactive” in each case. The Potency result in [8] and in [9] was “inactive” each time. Also, the max response in [3] was -2.12% (inactive).

Turning to `CCCCCCCCCCCCCCCC[N+](C)(C)CC`, the Potency in test [1] is 21.9 µM (active) and 6.74 µM (active); in [2] it was 55.1 µM (active); in test [3], 4.38 µM (active) and 3.38 µM (active); in test [4], 43.8 µM (active) and 23.9 µM (active); in test [5] it was 49.1 µM (active) and 23.9 µM (active); in test [6] it was 21.9 µM (active) and 21.3 µM (active). Also, the Potency in [7] was 24.6 µM (active) and 21.3 µM (active); in test [8], 15.5 µM (active) and 19 µM (active). Also, in test [9], the Potency entry was “inactive”.

`O=c1[nH]c(=O)n([C@H]2C[C@H](O)[C@@H](CO)O2)cc1F`: the Potency entry in [1], in test [2], in [4], in [6], in [9] and in [10] was “inactive” throughout. Besides, the Potency in [3] is 601 nM (active); in test [5], 6.01 µM (active); in test [7], 6.01 µM (active); in test [8], 5.35 µM (active).

As to `O[C@@H]([C@H](O)[C@H](O)CBr)[C@H](O)CBr`, the Potency result in [1], in test [2], in test [4], in test [5], in test [6] and in test [7] was “inactive” in each case. The Potency result in test [8], in [9] and in [10] was “inactive” throughout. Further, the max response in test [3] was 2.46% (inactive).

As for `CN(C)c1ccc(C(=C2C=CC(=[N+](C)C)C=C2)c2ccc(N(C)C)cc2)cc1`, the Potency in test [1] is 6.88 µM (active) and 19.5 µM (active) and 7.56 µM (active); in test [2], 19.4 µM (active) and 24.5 µM (active); in test [3], 1.73 µM (active) and 4.9 µM (active) and 1.69 µM (active); in [5], 10.9 µM (active) and inactive; in test [6], 30.7 µM (active) and 24.5 µM (active) and 21.3 µM (active); in test [7], 10.9 µM (active) and 12.3 µM (active) and 19 µM (active). Further, the Potency in test [8] was 10.9 µM (active) and 12.3 µM (active) and 21.3 µM (active). The Potency result in test [4], in [9] and in test [10] was “inactive” each time.

For `CCc1ccc(Br)cc1`, the Potency result in test [1], in [2], in test [4], in test [5], in test [6] and in test [7] was “inactive” in each case. Also, the Potency result in test [8], in test [9] and in [10] was “inactive” throughout. Also, in test [3], the max response is 5.1% (inactive).

Turning to `CCCCCCC1CCCC(=O)O1` (configuration not stated), the Potency result in test [1], in test [2], in [4], in test [5], in test [6] and in [7] was “inactive” each time. Besides, the Potency entry in test [8], in [9] and in test [10] was “inactive” throughout. Also, the max response in test [3] was 3.13% (inactive).

As to `CC(C)NC[C@@H](O)COc1ccc(CC(N)=O)cc1`, the Potency entry in [1], in test [2], in test [4], in test [5], in [6] and in test [7] was “inactive” throughout. The Potency entry in test [8], in [9] and in [10] was “inactive” each time. Also, the max response in test [3] was -0.295% (inactive).

As for `O=S(=O)(O)c1ccc(Nc2nc(Nc3ccc(/C=C/c4ccc(Nc5nc(Nc6ccc(S(=O)(=O)O)cc6)nc(N(CCO)CCO)n5)cc4S(=O)(=O)O)c(S(=O)(=O)O)c3)nc(N(CCO)CCO)n2)cc1`, the Potency result in [1], in test [2], in test [4], in test [5], in test [6] and in test [7] was “inactive” in each case. Further, the Potency entry in [8] and in test [9] was “inactive” in each case. In addition, the max response in test [3] is -1.51% (inactive).

With `O=C1C(c2[nH]c3ccc(S(=O)(=O)O)cc3c2O)=Nc2ccc(S(=O)(=O)O)cc21`, the Potency result in [1], in [2], in test [4], in test [5], in test [6] and in [7] was “inactive” in each case. The Potency result in test [8] and in [9] was “inactive” each time. Besides, the max response in test [3] was 10.2% (inactive).

On to `CN(C)C(=O)COC(=O)Cc1ccc(OC(=O)c2ccc(N=C(N)N)cc2)cc1`, for which the Potency result in test [1], in [2], in test [4], in [5], in test [6] and in [7] was “inactive” each time. The Potency entry in test [8], in [9] and in test [10] was “inactive” each time. Further, in test [3], the max response is 5.33% (inactive).

In the case of `CCCCCCCCCCOC(=O)c1ccccc1C(=O)OCCCCCCCC`, the Potency entry in [1], in [2], in [4], in test [5], in test [6] and in test [7] was “inactive” throughout. In addition, the Potency result in test [8], in test [9] and in test [10] was “inactive” each time. The max response in [3] was 1.51% (inactive).

As to `CC(C)CCCCCOC(=O)CCS`, the Potency result in test [1], in test [2], in test [4], in [5], in test [6] and in test [7] was “inactive” each time. The Potency entry in test [8], in [9] and in test [10] was “inactive” throughout. Besides, in test [3], the max response was 0.648% (inactive).

On to `CC1=CCC(=C(C)C)CC1`, for which the Potency result in test [1], in test [2], in test [4], in test [5], in test [6] and in test [7] was “inactive” each time. The Potency result in [8] and in [9] was “inactive” each time. Also, the max response in [3] was -2.74% (inactive).

`Nc1ccc(Oc2ccc(Cl)cc2)cc1`: the Potency in test [1] is 21.4 µM (active); in [3] it was 21400 nM (active). Besides, the Potency entry in test [2], in test [4], in test [5], in [6], in test [7] and in test [8] was “inactive” in each case. For the same compound, the Potency entry in [9] and in test [10] was “inactive” each time.

For `CC(N=C(NC#N)Nc1ccncc1)C(C)(C)C` (configuration not stated), the Potency entry in test [1], in test [2], in test [4], in [5], in test [6] and in [7] was “inactive” throughout. Also, the Potency result in [8] and in test [9] was “inactive” throughout. Further, in [3], the max response is -0.652% (inactive).

Take `CC1(C)CC(O)CC(C)(C)N1`: the Potency entry in test [1], in test [2], in test [4], in test [5], in test [6] and in test [7] was “inactive” in each case. The Potency entry in test [8], in test [9] and in test [10] was “inactive” in each case. In addition, the max response in test [3] was -4.64% (inactive).
